# Results reported in PubChem BioAssay (NCATS).
# Inconclusive results are not listed. Calls of active or inactive are those of the source. Calls follow the shape of the dose curve; as a rule, active = well fitted cell-killing curve with a large enough effect; inconclusive = small, poorly fitted or top-dose-only effect, or effect the other way; inactive = no such curve, though single readings can be large or run the other way. Peptide text beside a SMILES is read from it.
# Assay: Quantitative High-Throughput drug screen in 47 multiple myeloma cell lines against the NCATS MIPE library collection: OCIMY5_PLB cell viability assay (AID 1918988); also: nearly all actives have a fitted effect of over 65% in size
# Conditions: OCI-MY5 myeloma viability, ATP luminescence, 48 h; series mostly up to 45.8 µM; viability, % of control: at the top concentration
# Text: PI: Beverly A. Mock Ph.D.
# Laboratory of Cancer Biology and Genetics,
# Center for Cancer Research, National Cancer Institute,
# National Institute of Health, Bethesda, Maryland
# Drug resistance and disease progression are common in multiple myeloma (MM) patients, underscoring the need for new therapeutic combinations. […] We hypothesized that effective combinations would reduce MYC expression and enhance p16 activity. […] These preclinical data identify potentially useful drug combinations for evaluation in drug-resistant MM and reveal potential mechanisms of combined drug sensitivity.
# Described herein is the primary MIPE qHTS used to cherrypick compounds. Validated compounds were then further tested for potential synergistic activiy.
# [1] Peat TJ, Gaikwad SM, Dubois W, Gyabaah-Kessie N, Zhang S, Gorjifard S, Phyo Z, Andres M, Hughitt VK, Simpson RM, Miller MA, Girvin AT, Taylor A, Williams D, D'Antonio N, Zhang Y, Rajagopalan A, Flietner E, Wilson K, Zhang X, Shinn P, Klumpp-Thomas C, McKnight C, Itkin Z, Chen L, Kazandijian D, Zhang J, Michalowski AM, Simmons JK, Keats J, Thomas CJ, Mock BA. Drug combinations identified by high-throughput screening promote cell cycle transition and upregulate Smad pathways in myeloma. Cancer Lett. 2023 Aug 1;568:216284. doi: 10.1016/j.canlet.2023.216284. Epub 2023 Jun 24. PMID: 37356470; PMCID: PMC10408729.
# SEQUENCE No. (e.g., 1, 2, 3, etc.); […] (e.g., Cells, Incubation, Reagent, etc.); VALUE and DESCRIPTION.
# 1; Cells; 5 uL; white, solid bottom 1536-well Greiner assay plate.
# 2; Compounds; 23 nL; Kalypsis pin tool (Wako USA) equipped with a 1536-well pin head to transfer to the assay plates.
# 3; Incubation; 48 hours; 37C incubation.
# 4; Reagent;5uL; CellTiter Glo (Promega).
# 5; Detector; 425V; Luminescence; Viewlux PerkinElmer.
# NOTES (numbers refer to Sequence numbers above)
# 1. The cell-based screening methods employed in this study were like those previously published. Briefly, the corresponding myeloma cell lines were screened in 1,536-well plates with 500 cells, 5-uL per well for inhibition of cell viability (assessed by measuring ATP levels with CellTiterGlo).
# 2. NCATS MIPE 4.0 library of approved and investigational drugs were added using the Kalypsis pin tool. Wells treated with DMSO only for 100% viability and media only for 0% viability were used as controls.
# 3. The assay plates were covered and incubated for 48 hours in a 37C, 5% CO2 incubator with controlled humidity.
# 4. After 48 hours, CellTilter-GloTM luminescent substrate mix (Promega) reagent was added to the assay plate and plates we incubated for 5 min at room temperature.
# 5. Signal was measured as median relative luminescence units on a ViewLux (PerkinElmer) multiplate reader.
# [1] Heske CM, Davis MI, Baumgart JT, Wilson K, Gormally MV, Chen L, Zhang X, Ceribelli M, Duveau DY, Guha R, Ferrer M, Arnaldez FI, Ji J, Tran HL, Zhang Y, Mendoza A, Helman LJ, Thomas CJ. Matrix Screen Identifies Synergistic Combination of PARP Inhibitors and Nicotinamide Phosphoribosyltransferase (NAMPT) Inhibitors in Ewing Sarcoma. Clin Cancer Res. 2017 Dec 1;23(23):7301-7311. doi: 10.1158/1078-0432.CCR-17-1121. Epub 2017 Sep 12. PMID: 28899971; PMCID: PMC6636827.
# Potency is read from the fitted curve at half-maximal effect.
Compound,Potency,"viability, % of control"
COc1cc(Nc2c(C#N)cnc3cc(OCCCN4CCN(C)CC4)c(OC)cc23)c(Cl)cc1Cl,18.7 µM (active),–
CN(C)C(=O)[C@H](O)[C@H](Cc1ccccc1)NC(=O)c1cc2cc(Cl)ccc2[nH]1,13.2 µM (active),–
CCC(C)(Oc1ccc(C2(c3ccc(OC(C)(CC)C(=O)O)cc3)CCCCC2)cc1)C(=O)O (stereo not given),–,176% (inactive)
O=C(c1ccccc1)c1ccc2n1CCC2C(=O)O (stereo not given),0.743 µM (active),–
O=C(NCCO[N+](=O)[O-])c1cccnc1,–,169% (inactive)
CN1C(C(=O)Nc2ccccn2)=C(O)c2sccc2S1(=O)=O,6.62 µM (active),–
Clc1ccc(C(Cn2ccnc2)OCc2ccsc2Cl)c(Cl)c1 (stereo not given),26.4 µM (active),–
O=c1c(O)c(-c2cc(O)c(O)c(O)c2)oc2cc(O)cc(O)c12,23.5 µM (active),–
C[C@@H](c1ncncc1F)[C@](O)(Cn1cncn1)c1ccc(F)cc1F,–,146% (inactive)
CCN(CC)C(=S)SSC(=S)N(CC)CC,0.0059 µM (active),–
Oc1ccc(-c2nc(-c3ccc(F)cc3)c(-c3ccncc3)[nH]2)cc1,16.6 µM (active),–
CC(=O)O[C@H]1C(=O)[C@@]2(C)C([C@H](OC(=O)c3ccccc3)[C@]3(O)C[C@H](OC(=O)[C@H](O)[C@@H](NC(=O)c4ccccc4)c4ccccc4)C(C)=C1C3(C)C)[C@]1(OC(C)=O)CO[C@@H]1C[C@@H]2O (stereo not given in full),–,34.5% (inactive)
O=c1cc(N2CCOCC2)oc2c(-c3ccccc3)cccc12,13.2 µM (active),–
O=C(OC1C[C@H]2CC[C@@H](C1)[N+]21CCCC1)C(O)(c1ccccc1)c1ccccc1 (stereo not given in full),–,174% (inactive)
CC(C)C[C@H](NC(=O)[C@H](Cc1ccccc1)NC(=O)c1cnccn1)B(O)O,0.0047 µM (active),–
O=Nc1c(-c2c(O)[nH]c3cc(Br)ccc23)[nH]c2ccccc12,7.43 µM (active),–
N=C(N)c1ccc2cc(OC(=O)c3ccc(N=C(N)N)cc3)ccc2c1,18.7 µM (active),–
CN(C)[C@@H](CCOc1cccc2ccccc12)c1ccccc1,20.9 µM (active),–
Nc1cccc2c1CN(C1CCC(=O)NC1=O)C2=O (stereo not given),–,122% [at 92.2 µM] (inactive)
CCCCc1ccc2nc(NC(=O)OC)[nH]c2c1,0.0037 µM (active),–

Compound,Potency,"viability, % of control"
CCC1=C(C)CN(C(=O)NCCc2ccc(S(=O)(=O)NC(=O)NC3CCC(C)CC3)cc2)C1=O (stereo not given),–,171% (inactive)
CC(C)[N+]1(C)[C@@H]2CC[C@H]1CC(OC(=O)C(CO)c1ccccc1)C2 (stereo not given in full),–,180% (inactive)
CCN(CC)CCOc1ccc(Nc2ncc3cc(-c4c(Cl)cccc4Cl)c(=O)n(C)c3n2)cc1,0.105 µM (active),–
O=C(O)c1cccc(-c2noc(-c3ccccc3F)n2)c1,9.35 µM (active),–
CCCCCCCCCCCCCCCCCCCCCCO,–,146% (inactive)
O=P(O)(O)C(O)(Cn1ccnc1)P(=O)(O)O,–,167% [at 23.2 µM] (inactive)
COc1c(O)cc2c(c1O)[C@@H]1O[C@H](CO)[C@@H](O)[C@H](O)[C@H]1OC2=O,–,186% (inactive)
COc1cc(OC)c(C(=O)CCCN2CCCC2)c(OC)c1,–,131% (inactive)
O=C(NC(Cc1cc(=O)[nH]c2ccccc12)C(=O)O)c1ccc(Cl)cc1 (stereo not given),14.8 µM (active),–
COC1=C(OC)C(=O)C(CCCCCCCCCCO)=C(C)C1=O,20.9 µM (active),–
COC(=O)[C@H](Cc1ccccc1)NC(=O)[C@@H](N)CC(=O)O (H-Asp-Phe-OMe),–,153% (inactive)
CN(C)c1ccc2nc3ccc(=[N+](C)C)cc-3sc2c1,0.526 µM (active),–
Oc1ccc2ccccc2c1SSc1c(O)ccc2ccccc12,14.8 µM (active),–
COC(=O)C1=C(C)NC(C)=C(C(=O)OC(C)C)C1c1cccc2nonc12 (stereo not given),–,156% (inactive)
CCCCN(CCCC)CCC(O)c1cc2c(Cl)cc(Cl)cc2c2cc(C(F)(F)F)ccc12 (stereo not given),11.8 µM (active),–
Nc1nc(N)c(N=O)c(OCC2CCCCC2)n1,13.2 µM (active),–
CCCc1cc(=O)[nH]c(=S)[nH]1,–,163% (inactive)
Cc1nc(Nc2ncc(C(=O)Nc3c(C)cccc3Cl)s2)cc(N2CCN(CCO)CC2)n1,0.743 µM (active),–
COc1ccc2cc([C@H](C)C(=O)O)ccc2c1,20.9 µM (active),–
c1ccc2[nH]c(-c3cscn3)nc2c1,–,144% (inactive)
